Experimental data reported in PubChem BioAssay AID1159580 (chemical genetic matrix, 2015).
About 2,000 (36%) of roughly 5,500 compounds were called active. Inconclusive results (about 18%) are left out. Rule as the data show it: active = normalized growth mostly below about 0.91 (no sharp cut-off); inconclusive = no clear call, values can overlap the other calls; inactive = mostly above about 0.92. The list shows a part of the results.

Assay: chemical genetic growth profiling, strain panel (AID 1159580);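 also: tested at 20 µM; growth read once vehicle control cultures reached saturation at 30 °C; 1 = growth at the plate median or of vehicle wells; lower values mean less growth of the strain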
Conditions: S. cerevisiae deletion strains, growth OD

Measured: normalized growth

CC1(C)S[C@@H]2[C@H](NC(=O)[C@H](C(=O)O)c3cccs3)C(=O)N2[C@H]1C(=O)O
inactive: locus YAL021C, strain ccr4, stronger effect = lower value 0.996 | locus YAL026C, strain drs2, stronger effect = lower value 1.02 | locus YAL030W, strain snc1, stronger effect = lower value 1.01 | locus YBL061C, strain skt5, stronger effect = lower value 1.01 | locus YBR009C, strain hhf1, stronger effect = lower value 1.03 | locus YBR023C, strain chs3, stronger effect = lower value 1.01 | locus YBR171W, strain sec66, stronger effect = lower value 1.03 | locus YBR231C, strain swc5, stronger effect = lower value 1.02 | locus YBR279W, strain paf1, stronger effect = lower value 1.01 | locus YCL011C, strain gbp2, stronger effect = lower value 1.01 | locus YCL016C, strain dcc1, stronger effect = lower value 0.998 | locus YCL061C, strain MRC1, stronger effect = lower value 1.01 | locus YCL069W, strain vba3, stronger effect = lower value 0.999 | locus YCR088W, strain abp1, stronger effect = lower value 0.996 | locus YDL005C, strain med2, stronger effect = lower value 1.01 | locus YDL040C, strain nat1, stronger effect = lower value 0.999 | locus YDR001C, strain nth1, stronger effect = lower value 1 | locus YDR069C, strain doa4, stronger effect = lower value 1.04 | locus YDR137W, strain rgp1, stronger effect = lower value 1.02 | locus YDR159W, strain sac3, stronger effect = lower value 1.01 | locus YDR195W, strain ref2 1.02 | locus YDR297W, strain sur2, stronger effect = lower value 1.01 | locus YDR334W, strain swr1, stronger effect = lower value 1 | locus YDR335W, strain msn5, stronger effect = lower value 1.01 | locus YDR392W, strain spt3, stronger effect = lower value 1.01 | locus YEL003W, strain gim4, stronger effect = lower value 1.01 | locus YEL037C, strain rad23, stronger effect = lower value 0.973 | locus YEL061C, strain CIN8 (second series), stronger effect = lower value 0.991 | locus YER015W, strain faa2, stronger effect = lower value 1.01 | locus YER016W, strain bim1, stronger effect = lower value 1 | locus YER111C, strain swi4, stronger effect = lower value 1.01 | locus YER155C, strain BEM2 (second series), stronger effect = lower value 1.04 | locus YFR010W, strain ubp6, stronger effect = lower value 1 | locus YGL167C, strain pmr1, stronger effect = lower value 1.01 | locus YGL173C, strain kem1, stronger effect = lower value 1.01 | locus YGL227W, strain vid30, stronger effect = lower value 1 | locus YGL240W, strain doc1, stronger effect = lower value 1.04 | locus YGL253W, strain hxk2, stronger effect = lower value 0.998 | locus YHR013C, strain ard1, stronger effect = lower value 1.03 | locus YHR027C, strain rpn1, stronger effect = lower value 1 | locus YHR030C, strain SLT2, stronger effect = lower value 1.01 | locus YHR079C, strain IRE1, stronger effect = lower value 1.02 | locus YHR142W, strain chs7, stronger effect = lower value 0.957 | locus YJL092W, strain hpr5, stronger effect = lower value 1 | locus YJL095W, strain BCK1 (second series), stronger effect = lower value 1 | locus YJL095W, strain BCK1, stronger effect = lower value 0.974 | locus YJL115W, strain asf1, stronger effect = lower value 1 | locus YJL129C, strain trk1, stronger effect = lower value 1.01 | locus YJL154C, strain vps35, stronger effect = lower value 0.999 | locus YJL164C, strain tpk1, stronger effect = lower value 0.999 | locus YJL166W, strain qcr8, stronger effect = lower value 1.01 | locus YJL187C, strain SWE1, stronger effect = lower value 1.02 | locus YJR066W, strain TOR1, stronger effect = lower value 0.952 | locus YKL160W, strain elf1, stronger effect = lower value 1.01 | locus YKR026C, strain gcn3, stronger effect = lower value 0.991 | locus YKR091W, strain srl3, stronger effect = lower value 1.01 | locus YLL001W, strain dnm1, stronger effect = lower value 0.999 | locus YLL026W, stronger effect = lower value 1.01 | locus YLL041C, strain sdh2, stronger effect = lower value 1.01 | locus YLR027C, strain aat2, stronger effect = lower value 1.01 | locus YLR113W, strain HOG1, stronger effect = lower value 0.971 | locus YLR221C, strain rsa3, stronger effect = lower value 0.989 | locus YLR258W, strain gsy2, stronger effect = lower value 1.02 | locus YLR262C, strain YPT6 (second series), stronger effect = lower value 0.996 | locus YLR320W, strain mms22, stronger effect = lower value 1.01 | locus YLR342W, strain FKS1, stronger effect = lower value 1.01 | locus YLR357W, strain rsc2, stronger effect = lower value 1.07 | locus YLR370C, strain arc18, stronger effect = lower value 1.01 | locus YLR384C, strain iki3, stronger effect = lower value 0.994 | locus YML120C, strain ndi1, stronger effect = lower value 1.01 | locus YMR058W, strain fet3, stronger effect = lower value 1.02 | locus YMR125W, strain sto1, stronger effect = lower value 1.03 | locus YMR129W, stronger effect = lower value 1 | locus YMR205C, strain PFK2, stronger effect = lower value 1.03 | locus YMR231W, strain pep5, stronger effect = lower value 1.01 | locus YNL071W, strain lat1, stronger effect = lower value 1.01 | locus YNL183C, strain NPR1, stronger effect = lower value 0.96 | locus YNL209W, strain ssb2, stronger effect = lower value 1.01 | locus YNL248C, strain rpa49, stronger effect = lower value 0.991 | locus YNL322C, strain KRE1 (second series), stronger effect = lower value 1.01 | locus YNR049C, strain mso1, stronger effect = lower value 0.994 | locus YOR001W, strain rrp6, stronger effect = lower value 1 | locus YOR070C, strain gyp1, stronger effect = lower value 0.999 | locus YOR080W, strain dia2, stronger effect = lower value 1.02 | locus YOR083W, strain WHI5, stronger effect = lower value 1 | locus YOR106W, strain vam3, stronger effect = lower value 1 | locus YOR231W, strain MKK1, stronger effect = lower value 1.02 | locus YOR265W, strain rbl2, stronger effect = lower value 0.998 | locus YOR270C, strain vph1, stronger effect = lower value 1 | locus YOR290C, strain snf2, stronger effect = lower value 1.01 | locus YPL051W, strain arl3, stronger effect = lower value 1 | locus YPL078C, strain atp4, stronger effect = lower value 0.989 | locus YPL106C, strain sse1, stronger effect = lower value 1.03 | locus YPL240C, strain hsp82, stronger effect = lower value 0.986 | locus YPL256C, strain CLN2, stronger effect = lower value 1.03
